SMILES strings stand for the structures.

In the assay the test system is HepG2. In words: GSK_TCMDC: Percent inhibition of human HepG2 cell line. Test compounds present at 10uM. Format: functional.
On to `O=S(=O)(Nc1ccc(CCN2CCC(N3CCCCC3)CC2)cc1)c1cccc2cccnc12`, for which the Inhibition came to 14%.
To `CCOC(=O)c1ccc(NC(=O)N[C@@H](Cc2ccccc2)C(=O)NC2CCN(Cc3ccc(O)cc3)C2)cc1` (stereo partly drawn) belongs 7%.
`CCNc1cc(-c2cccc(OC)c2)nc(Nc2ccc(F)cc2)n1` returned an Inhibition of 11%.
